From PubChem BioAssay (EPA / NIEHS)
Inconclusive results are not listed. Calls of active or inactive are those of the source. How the source made its calls, unless noted: active means hit-call score of the fitted dose curve at least 0.9, where 1 is the maximum; inactive means score below 0.9.

Key:
[1] = ATG_TCF_b_cat_CIS: Attagene CIS-FACTORIAL HepG2 Assay for human T-Cell-Factor with beta-catenin (TCF/b-cat) (AID 2282965); conditions: HepG2 TCF/beta-catenin cis-reporter transcription, actives raise or lower the signal
Summary of the method: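 In this cis-format system, transfected HepG2 cells report endogenous transcription factor activity. Readout after 24 h exposure is reporter transcript abundance from RT-PCR and capillary electrophoresis, analysed for gain or loss of signal versus DMSO.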

[2] = ATG_TAL_CIS: Attagene CIS-FACTORIAL HepG2 Assay for human TAL Basal Promoter (AID 2282966); conditions: HepG2 Attagene cis-factorial TAL promoter reporter; actives raise or lower the signal;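 further: background control endpoint measuring basal TAL promoter reporter mRNA not a specific factor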
Summary of the method: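 Background-control endpoint: basal TAL promoter reporter transcripts in transiently transfected HepG2, measured 24 h after dosing. Read-out by RT-PCR with fluorescent primer extension and capillary electrophoresis; gain or loss of signal fitted relative to DMSO.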

[3] = ATG_TGFb_CIS: Attagene CIS-FACTORIAL HepG2 Assay for human Transforming Growth Factor (TGF) (AID 2282967); conditions: HepG2 Attagene CIS TGFb reporter, mRNA transcription; actives raise or lower the signal
Summary of the method: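 Transcript-level reporter readout: HepG2 transfectants, 24 h exposure, RNA to cDNA, reporter-specific PCR, fluorescent primer extension, capillary sizing against ROX standards. Gain- or loss-of-signal relative to DMSO.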

[4] = ATG_VDRE_CIS: Attagene CIS-FACTORIAL HepG2 Assay for human Vitamin D Receptor Element (VDRE) (AID 2282968); conditions: HepG2 VDRE cis-reporter transcription, actives raise or lower the signal
Summary of the method: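 Steps: transfect HepG2 with multiple reporter transcription units; dose chemicals 24 h; isolate RNA; RT-PCR; label with 6-FAM primer extension; HpaI digest; capillary electrophoresis. Curves fitted both directions against DMSO.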

[5] = molecular target: Steroid hormone receptor ERR1 (Homo sapiens) (UniProt P11474); experiment: ATG_ERRa_TRANS: Attagene TRANS-FACTORIAL HepG2 Assay for human Estrogen-Related Receptor alpha (ERRa) (AID 2282971; active means hit-call score of the fitted dose curve at least 0.9, where 1 is the maximum); conditions: HepG2 Attagene TRANS reporter, ERRa transactivation
Sequence of Steroid hormone receptor ERR1 (Homo sapiens) (P11474 whole entry, looked up, the tested form may be a part): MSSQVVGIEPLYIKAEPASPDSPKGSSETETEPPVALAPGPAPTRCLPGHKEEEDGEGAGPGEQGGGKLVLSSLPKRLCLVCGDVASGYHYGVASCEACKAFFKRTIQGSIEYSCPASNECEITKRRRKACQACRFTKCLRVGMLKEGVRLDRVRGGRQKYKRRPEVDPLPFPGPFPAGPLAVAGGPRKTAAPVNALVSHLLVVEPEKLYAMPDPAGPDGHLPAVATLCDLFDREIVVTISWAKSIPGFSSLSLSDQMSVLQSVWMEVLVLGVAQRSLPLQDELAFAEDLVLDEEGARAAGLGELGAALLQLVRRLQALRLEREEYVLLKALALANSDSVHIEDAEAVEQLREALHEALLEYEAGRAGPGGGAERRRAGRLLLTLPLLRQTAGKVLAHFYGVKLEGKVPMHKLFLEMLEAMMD
Summary of the method: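 Reporter transcripts from ERRa-Gal4 chimera activity measured in transiently transfected human HepG2 cells 24 hours after dosing, using RT-PCR with 6-FAM primer extension, HpaI digestion and capillary electrophoresis; DMSO is baseline.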

[6] = molecular target: X-box-binding protein 1 (Homo sapiens) (UniProt P17861); experiment: ATG_Xbp1_CIS: Attagene CIS-FACTORIAL HepG2 Assay for human X-box Binding Protein 1 (XBP1) (AID 2282972); conditions: HepG2 XBP1 cis-element reporter, Attagene multiplex; actives raise or lower the signal
Sequence of X-box-binding protein 1 (Homo sapiens) (P17861 whole entry, looked up): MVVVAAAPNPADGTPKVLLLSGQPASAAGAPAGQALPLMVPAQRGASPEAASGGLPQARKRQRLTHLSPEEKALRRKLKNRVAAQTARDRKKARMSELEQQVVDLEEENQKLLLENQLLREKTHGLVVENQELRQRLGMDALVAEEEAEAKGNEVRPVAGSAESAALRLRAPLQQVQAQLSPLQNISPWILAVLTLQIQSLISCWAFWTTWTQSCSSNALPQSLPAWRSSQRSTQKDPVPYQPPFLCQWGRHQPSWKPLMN
Summary of the method: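 Reporter transcripts were quantified by RT-PCR with fluorescent primer extension and capillary electrophoresis after 24 h chemical exposure. Cells: transiently transfected HepG2 carrying cis-regulated reporter constructs; data fitted bidirectionally relative to DMSO.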

[7] = ATG_GAL4_TRANS: Attagene TRANS-FACTORIAL HepG2 Assay for GAL4 (Internal Marker) (AID 2282976; active means hit-call score of the fitted dose curve at least 0.9, where 1 is the maximum); conditions: HepG2 Attagene TRANS GAL4 internal marker reporter
Summary of the method: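 In transfected human HepG2 liver cells dosed 24 h, GAL4 reporter mRNA serves as a baseline marker. Detection by RT-PCR with fluorescent capillary electrophoresis, activity fitted upward relative to DMSO.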

[8] = ATG_M_19_TRANS: Attagene TRANS-FACTORIAL HepG2 Assay for M19 Transcription Factor (Internal Marker) (AID 2282974; active means hit-call score of the fitted dose curve at least 0.9, where 1 is the maximum); conditions: HepG2 Attagene TRANS-FACTORIAL M19 internal marker reporter
Summary of the method: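 Multiplexed TRANS format: HepG2 liver cells bearing transient GAL4-UAS reporter units, chemical treatment 24 h, reporter transcripts quantified by RT-PCR plus capillary electrophoresis. DMSO defines baseline.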

[9] = molecular target: Estrogen receptor (Homo sapiens) (UniProt P03372); experiment: ATG_ERa_TRANS: Attagene TRANS-FACTORIAL HepG2 Assay for human Estrogen Receptor alpha (ERa) (AID 2282970; active means hit-call score of the fitted dose curve at least 0.9, where 1 is the maximum); conditions: HepG2 Attagene TRANS ERa GAL4 reporter, mRNA
Sequence of Estrogen receptor (Homo sapiens) (P03372 whole entry, looked up, the tested form may be a part): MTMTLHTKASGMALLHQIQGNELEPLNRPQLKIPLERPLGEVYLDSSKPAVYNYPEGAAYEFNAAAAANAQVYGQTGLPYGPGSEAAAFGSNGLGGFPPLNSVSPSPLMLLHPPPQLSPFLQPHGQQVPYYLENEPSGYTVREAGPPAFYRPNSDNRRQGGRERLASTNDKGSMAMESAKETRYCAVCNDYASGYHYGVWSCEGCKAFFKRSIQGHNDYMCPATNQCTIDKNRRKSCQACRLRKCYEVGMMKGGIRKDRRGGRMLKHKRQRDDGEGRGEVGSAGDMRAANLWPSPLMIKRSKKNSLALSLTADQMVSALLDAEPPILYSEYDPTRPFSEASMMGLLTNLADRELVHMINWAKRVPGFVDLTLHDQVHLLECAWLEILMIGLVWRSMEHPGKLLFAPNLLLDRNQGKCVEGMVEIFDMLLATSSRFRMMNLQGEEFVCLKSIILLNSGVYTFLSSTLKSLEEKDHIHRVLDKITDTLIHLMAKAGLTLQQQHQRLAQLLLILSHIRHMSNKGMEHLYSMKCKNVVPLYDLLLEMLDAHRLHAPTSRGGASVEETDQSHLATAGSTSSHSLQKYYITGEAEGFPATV
Summary of the method: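 Reporter transcripts were measured 24 h after dosing by RT-PCR with fluorescent primer extension and capillary electrophoresis. The system is transiently transfected HepG2 expressing exogenous NR-Gal4 chimeras driving GAL4-UAS reporters; DMSO is the baseline.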

[10] = molecular target: Nuclear receptor subfamily 1 group I member 3 (Homo sapiens) (UniProt Q14994); experiment: ATG_CAR_TRANS: Attagene TRANS-FACTORIAL HepG2 Assay for human Constitutive Androstane Receptor (CAR) (AID 2282969; active means hit-call score of the fitted dose curve at least 0.9, where 1 is the maximum;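 further: activators raise reporter mRNA above DMSO so AC50 marks induction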); conditions: HepG2 Attagene TRANS-FACTORIAL CAR reporter
Sequence of Nuclear receptor subfamily 1 group I member 3 (Homo sapiens) (Q14994 whole entry, looked up, the tested form may be a part): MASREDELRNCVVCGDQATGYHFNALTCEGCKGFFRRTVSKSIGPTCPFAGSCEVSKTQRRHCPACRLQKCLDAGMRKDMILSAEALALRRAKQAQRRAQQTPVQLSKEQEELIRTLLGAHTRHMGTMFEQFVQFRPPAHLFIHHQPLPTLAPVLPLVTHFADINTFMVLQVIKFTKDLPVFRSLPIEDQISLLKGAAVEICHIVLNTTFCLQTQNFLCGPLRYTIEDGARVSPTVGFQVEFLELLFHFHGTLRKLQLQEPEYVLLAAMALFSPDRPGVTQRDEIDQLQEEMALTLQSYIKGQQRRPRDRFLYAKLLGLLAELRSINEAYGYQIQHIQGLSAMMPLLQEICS
Summary of the method: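 Steps: transient transfection of HepG2 with multiple GAL4-UAS reporter units; 24 h compound incubation; RNA isolation, RT-PCR, 6-FAM primer extension, HpaI digest; capillary electrophoresis. Gain-of-signal relative to DMSO negative control.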

Measured: AC50

CCCCCCCC/C=C\CCCCCCCC(=O)OCC(O)CO (stereo unspecified)
not listed: [8] | [9] | [10]
inactive: all other assays above

CCC(C)CO (stereo unspecified)
not listed: [7] | [9] | [10]
inactive: all other assays above

C#CC(O)CCC (stereo unspecified)
not listed: [9] | [10]
inactive: all other assays above

CCCCCC/C=C/CCCCCCCC(=O)O
inactive: [1] | [2] | [4] | [9] | [8]

CCCCCCCCCc1ccc(OCCO)cc1
active: [1] 21.5 µM
inactive: [2] | [4] | [9] | [6] | [8]

C=C(C)CCCC
inactive: [1] | [2] | [4] | [10] | [8] | [7]

CCc1ccc(C)nc1
not listed: [3] | [5] | [9]
inactive: all other assays above

CCN=c1cc2oc3cc(NCC)c(C)cc3c(-c3ccccc3C(=O)OCC)c-2cc1C
active: [1] 7.34 µM | [6] 11.1 µM
inactive: [2] | [3] | [4]

Cc1cccc(C)n1
inactive: [1] | [2] | [3] | [4] | [8] | [7]

CC(=O)c1ccccc1N
inactive: [1] | [2] | [3] | [4] | [6] | [7]

CCN(CC)c1ccc2c(c1)Oc1cc(N(CC)CC)ccc1C21OC(=O)c2ccccc21
active: [1] 50 µM | [4] 1.32 µM
inactive: [2] | [9] | [7]

C=CC(=O)OCCC(F)(F)C(F)(F)C(F)(F)C(F)(F)F
inactive: [1] | [2] | [3] | [4] | [5] | [7]

CCN(CC)c1ccc(N=Nc2ccccc2)cc1
inactive: [1] | [2] | [9] | [6] | [8]
active: [4] 7.19 µM

CCCCOC(=O)[C@H](C)O
not listed: [3] | [5] | [10]
inactive: all other assays above

O=C=Nc1cccc2c(N=C=O)cccc12
not listed: [3] | [9]
inactive: all other assays above

O=C(Cl)c1ccc(Cl)cc1Cl
inactive: [1] | [2] | [3] | [4] | [8]

C=CC(=O)OCC(F)(F)C(F)(F)C(F)(F)C(F)(F)C(F)(F)C(F)(F)C(F)(F)C(F)F
active: [1] 89.1 µM | [9] 1.52 µM
inactive: [2] | [4] | [10] | [6]

Cc1ccc(O)cn1
not listed: [3] | [6] | [9]
inactive: all other assays above

NCC(F)(F)C(F)(F)C(F)(F)C(F)(F)C(F)(F)C(F)(F)F
not listed: [3] | [8] | [10]
inactive: all other assays above

C=CC(=O)OCC(F)(F)C(F)(F)C(F)(F)COC(=O)C=C
inactive: [9] | [6]
active: [1] 19.8 µM | [4] 20.7 µM

NCC(F)(F)C(F)(F)C(F)(F)C(F)(F)C(F)(F)C(F)(F)C(F)(F)C(F)(F)F
not listed: [2] | [8] | [10]
inactive: all other assays above

OCC(F)(F)C(F)(F)C(F)(F)C(F)(F)C(F)(F)C(F)(F)C(F)(F)C(F)(F)CO
active: [9] 0.178 µM
not listed: [2] | [8] | [10]
inactive: all other assays above

CCCCOC(=O)C(C)O (stereo unspecified)
not listed: [2] | [5] | [9]
inactive: all other assays above

CCn1c2ccccc2c2ccccc21
inactive: [2] | [4] | [10] | [9] | [6]
active: [3] 0.0275 µM

CO[Si](C)(CCC(F)(F)C(F)(F)C(F)(F)C(F)(F)C(F)(F)C(F)(F)F)OC
inactive: [1] | [3] | [4] | [9] | [8]

Cc1cnccn1
inactive: [1] | [3] | [4] | [10] | [8] | [7]

COC(F)(C(F)F)C(F)(F)F (stereo unspecified)
inactive: [1] | [4] | [9] | [5] | [6] | [7]

Oc1ccc(C2(c3ccc(O)c(C4CCCCC4)c3)CCCCC2)cc1C1CCCCC1
active: [1] 33.4 µM | [4] 0.619 µM | [6] 6.08 µM
inactive: [3] | [9] | [7]

OCC(F)(F)C(F)(F)C(F)(F)CO
inactive: [1] | [4] | [9] | [5] | [7]

Nc1cccnc1N
not listed: [2] | [5] | [9]
inactive: all other assays above

CC(C)(C)c1cc(Cc2cc(C(C)(C)C)c(O)c(C(C)(C)C)c2)cc(C(C)(C)C)c1O
active: [4] 2.31 µM
inactive: [1] | [9] | [6] | [8]
